# Bioassay records (PubChem)
# Shown are actives, neighbours in structure and some others; about 21% of the full set was active somewhere.
# HCV inhibitor – inhibitors of hepatitis C virus infection; Huh7.5.1 HCVcc-Cre infection, luciferase reporter, 44 h; Potency, µM (titrated, usually from 41.8 µM), inactives show at the highest dose activity change, negative = inhibition, most hits filed as inhibitors; 340,000 compounds, 3.4% hits; AID 651820; note: potency is the fitted concentration of half-maximal effect; % is set by controls: 0 for no effect and ±100 for the full control effect
#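 Whole-lifecycle infectious HCVcc-Cre system; cells 1,000/well, compound then virus (~0.5 moi) added 4 h after plating, 44 h culture. Luciferase read 15 sec following 15 min substrate incubation, room temp.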
# Shiga toxin inh – blocks Shiga toxin action in Vero cells | Vero cells, Shiga toxin protein synthesis inhibition reporter | inhibition, % at 38.7 µM | 290,000 compounds, 9.2% hits; in the data active = inhibition mostly above about 28%, no sharp cut-off; inactive = mostly below about 43%; note: 0% is about no effect
# Pf growth 96h – inhibits malaria parasite growth, 96 h; P. falciparum luciferase reporter growth, 96 h; Potency, µM (series often up to 28.7 µM), inactives show top-dose activity change, negative = inhibition, most hits filed as inhibitors; 320,000 compounds, 6.9% hits; AID 504834; note: potency is the fitted concentration of half-maximal effect; % is set by controls: 0 for no effect and ±100 for the full control effect
#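 P. falciparum expressing integrated firefly luciferase grown in erythrocytes (2% hematocrit, 0.05% parasitemia final) with compounds for 96 hours at 37 C, 5% CO2. Growth inhibition read as loss of luminescence after adding luciferase detection reagent.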
# Cycloheximide cs – counter-screen for Shiga toxin inhibitors: cycloheximide protein synthesis inhibition | 300,000 compounds, 12% hits | max response, % | cell reporter, cycloheximide protein synthesis inhibition counterscreen | AID 2314; in the data active = max response mostly above about 13%, no sharp cut-off; inactive = mostly below about 14%; note: read at 38.3 µM for the half of the compounds with a filed dose; 0% is about no effect
# AMA1-RON2 inh – disrupts binding of P. falciparum AMA1 to RON2; Potency, µM (series often up to 58.2 µM), for the others: at the highest dose activity change, negative = inhibition, most hits filed as inhibitors; 360,000 compounds, 0.2% hits; AlphaScreen AMA1-biotinylated RON2 peptide binding;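 note: potency is the fitted concentration of half-maximal effect; 0% = vehicle wells and -100% = peptide control; nearly all actives have a fitted effect of over 45% in size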
#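 AMA1 (3D7) with his tag at 25 nM final met compounds first, then biotinylated RON2 peptide at 25 nM; detection used donor plus acceptor beads, 10 µg/mL apiece, read by AlphaScreen after 30 min at room temperature.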
# Pf growth 48h – P. falciparum growth inhibition at 48 hours (one generation); Potency, µM (series often up to 28.7 µM), for inactives: top-dose activity change, negative = inhibition, usual class: inhibitors; AID 504832; 310,000 compounds, 5.9% hits; P. falciparum luciferase growth in erythrocytes, 48 h; note: potency is the fitted concentration of half-maximal effect; % is set by controls: 0 for no effect and ±100 for the full control effect
#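 Growth was read as firefly luciferase luminescence after a 48 h, 37 C, 5% CO2 exposure of compounds to reporter-bearing P. falciparum cultures (0.1% parasitemia, 2% hematocrit final) in Albumax-supplemented RPMI 1640.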
# * hit, by the source's call; ? = inconclusive; · = no result shown; + = active, no number; [ ] = remark or other dose. Unless noted, calls come from the whole dose curve; as a rule, active = well fitted curve in the direction sought with a large enough effect; inconclusive = small, poorly fitted or top-dose-only effect, or another doubt; inactive = no such curve, though single readings can be large; an effect the other way counts as inactive or inconclusive.
SMILES,HCV inhibitor,Shiga toxin inh,Pf growth 96h,Cycloheximide cs,AMA1-RON2 inh,Pf growth 48h
O=C(O)c1ccc(-c2nc(-c3ccc(Cl)cc3Cl)cs2)cc1,10%,77*,225%,34*,?,244%
Cc1ccc(NC(=O)c2ccc(-n3cncn3)c([N+](=O)[O-])c2)cc1,?,-4,?,9,9%,?
CCn1c(=O)c([N+](=O)[O-])c(NC2CCS(=O)(=O)C2)c2ccccc21 (centres undefined),3%,-23,-5%,-1,-6%,0%
COCCCNc1ccn2nc(-c3ccc(OCc4ccccc4)cc3)cc2n1,·,·,·,·,2%,·
CCN1C(=O)[C@@H]2[C@@H](c3ccc(-c4ccccc4)cc3)N3CCC[C@@]3(C(=O)OC)[C@@H]2C1=O,-10%,·,·,·,-7%,·
Cc1cccc(C)c1NC(=O)CN(C)C(=O)c1ccc(OCc2ccccc2)cc1,·,·,·,·,-7%,·
COc1cccc(CN2CCN(Cc3cccc4c3OCO4)CC2CCO)c1 (centres undefined),5%,47,0%,19*,2%,149%
CC(NC(=O)c1ccco1)C(=O)N1CCN(c2ccccc2)CC1 (centres undefined),-2%,-21,18%,-3,24%,-7%
CC(NCC(O)COc1ccc2ccccc2c1)c1ccccc1 (centres undefined),6.3µM*,-6,9.3µM*,-1,-29%,9.3µM*
CCc1nc(SCC(=O)Nc2ccc([N+](=O)[O-])cc2)n[nH]1,-5%,-10,-28%,-2,6%,29%
CC(=O)n1cc(N(C(=O)CCl)c2ccc([N+](=O)[O-])cc2)c2ccccc21,7.1µM*,-6,?,-2,-2%,3.7µM*
Nc1c(C(=O)NCc2ccco2)c2nc3ccccc3nc2n1CCN1CCCCC1,?,-10,9.3µM*,-1,49%,?
COc1ccccc1CNS(=O)(=O)CCNC1CC1,3%,·,·,·,-2%,·
Cc1ccc(-c2c(C)sc3nc(CN4CCN(CC(=O)NC5CC5)CC4)[nH]c(=O)c23)cc1,-1%,·,?,·,36%,10µM*
COc1ccc(S(=O)(=O)Nc2cc(C(=O)NC(C)C)ccc2N2CCOCC2)cc1,-5%,18,·,4,-1%,-15%
COc1ccccc1CC(=O)O/N=C(\N)Cc1cccc2ccccc12,-13%,-8,?,-4,-9%,5.9µM*
COc1cccc(Oc2nc(-c3ccncc3)nc3ccccc23)c1,?,-3,?,-3,-12%,?
CCN(c1cccc(C)c1)S(=O)(=O)c1cc2c3c(c1)CCC(=O)N3CCC2,?,·,?,·,-13%,?
Cn1cc([N+](=O)[O-])c(C(=O)Nc2ccc(C(=O)N3CCCCC3)cc2)n1,-6%,29*,-10%,11,16%,9%
Cc1nc2ccccc2nc(C)c1=NOCC(=O)N(c1ccccc1)C(C)C,-1%,116*,?,61*,-13%,0%
Cn1cccc/c1=N\c1cccc[n+]1C,3.5µM*,-17,?,-1,6%,?
Cc1[nH]nc2nc(SCC(=O)NC3CCCCC3)n(-c3ccc(Br)cc3)c(=N)c12,?,-4,13µM*,-1,-17%,-13%
COc1ccc(C(=O)C2CCCN(Cc3cccn3-c3ccc(Cl)cn3)C2)c(OC)c1 (centres undefined),8.9µM*,17,15%,-4,-19%,4.1µM*
COc1cc(OC)cc(-c2c(Sc3ccccc3)c3cc(-c4ccc(OC)c(F)c4)ccc3n2C)c1,·,·,·,·,5%,·
O=C(NCc1ccncc1)[C@@H]1CCCN1C(=O)[C@H]1CCCN1C(=O)c1c(F)cccc1F,·,·,·,·,-1%,·
SMILES,HCV inhibitor,Shiga toxin inh,Pf growth 96h,Cycloheximide cs,AMA1-RON2 inh,Pf growth 48h
CCN1C(=O)[C@H]2[C@@H](c3ccc(-c4ccc(F)cc4)cc3)N3CCCC[C@@]3(C(=O)OC)[C@H]2C1=O,?,·,13µM*,·,-8%,9.3µM*
Cc1cc(SCC(=O)NCC(c2cccs2)N2CCOCC2)c(C)cc1Br (centres undefined),-5%,·,?,·,53%,?
CCN(CC(=O)Nc1c(F)cccc1F)C(=O)c1ccc(N2CCCCC2)c([N+](=O)[O-])c1,·,-14,-38%,16,10%,-8%
C[C@@H]1CN([C@H](C)CO)C(=O)CCCn2nncc2CO[C@@H]1CN(C)C(=O)Nc1ccc2c(c1)OCO2,·,·,·,·,0%,·
O=C(C[n+]1ccc(/C=N/O)cc1)N(Cc1ccccc1)Cc1ccccc1,2%,-10,9%,-6,-3%,?
COc1ccccc1P(=O)(Cc1ccccc1)c1ccccc1 (centres undefined),3%,-5,-3%,-7,-5%,-5%[0.00184 µM]
CCOC(=O)C1CCN(Cc2ccc3ccccc3c2)CC1,-10%,-10,13µM*,1,?,-1%
CCCN1CCN(C(=O)c2ccc(F)c(S(=O)(=O)N3CCOCC3)c2)CC1,-9%,·,6%,·,0%,-19%
O=C(NC1CC1)C1CCN(c2ncccn2)CC1,7%,-14,18%,-10,2%,14%
Cc1ccc(C)n1-c1ccc(C#N)cn1,6%,22,-7%,2,-15%,49%
O=C(N/N=C\c1cn[nH]c1-c1ccc(Cl)cc1)c1cccs1,6%,81*,12%,36*,51%,19%
Cc1ccc(-n2nc(C)cc2NC(=O)COc2cc(C)cc3oc(=O)c4c(c23)CCC4)cc1,7.1µM*,-13,9.3µM*,14,-3%,?
O=C1CCCN1CCCNc1ncnc2c1[nH]c1ccc(Cl)cc12,?,57,?,13*,6%,?
COc1ccc(OCCCC(=O)Nc2ccc3c(c2)OCCO3)cc1,?,+,-2%,11,1%,-12%
COc1ccc2cc(C(=O)C3CCCN(Cc4cccc(C)n4)C3)ccc2c1 (centres undefined),?,6,?,-3,-26%,0.66µM*
COc1ccc(-n2c(N)c(C(=O)NCc3ccco3)c3nc4ccccc4nc32)cc1OC,?,11,?,-1,71%,13µM*
O=C(c1ccc(Cl)cc1)c1ccc(CN2C(=O)c3ccccc3C2=O)o1,-1%,-13,16%,-1,-5%,0%
COc1c(C)cc(C(=O)C2CCCN(Cc3ccccn3)C2)cc1C (centres undefined),-2%,12,109%,6,3%,2.1µM*
